Results as given in the supplement of paper PMC9492666.

What was measured:
[1] = tested on: HCC1937; assay: relative cell viability, compound + RSL3, vs DMSO (fraction of DMSO control); higher = less growth inhibition; conditions: 72 h
[2] = tested on: MDA-MB-231; assay: as above; conditions: 72 h
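Further: breast cancer cell viability read out with the CCK-8 kit after co-treatment of each compound with the ferroptosis inducer RSL3.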

Row | Compound | relative cell viability [1] | relative cell viability [2]
1 | CS(=O)(=O)c1ccc(-c2nnc(/C=C/c3nnc(-c4ccc(C#N)cc4)o3)n2-c2ccccc2Cl)nc1 + COC(=O)c1ccc([C@H]2c3[nH]c4ccccc4c3C[C@H](C(=O)OC)N2C(=O)CCl)cc1 [RSL3] | 0.508 | 0.502
2 | O=C(O)/C=C/c1ccc(O)c(O)c1 [Caffeic Acid] + COC(=O)c1ccc([C@H]2c3[nH]c4ccccc4c3C[C@H](C(=O)OC)N2C(=O)CCl)cc1 [RSL3] | 0.623 | 0.426
3 | CCCCCCCCCCCCC/C=C/[C@@H](O)[C@@H](N)CO + COC(=O)c1ccc([C@H]2c3[nH]c4ccccc4c3C[C@H](C(=O)OC)N2C(=O)CCl)cc1 [RSL3] | 0.0823 | 0.167
4 | O=C(CC(C(=O)O)c1c[nH]c2ccccc12)c1ccc(F)cc1F (stereo unspecified) [Mitochonic acid 5] + COC(=O)c1ccc([C@H]2c3[nH]c4ccccc4c3C[C@H](C(=O)OC)N2C(=O)CCl)cc1 [RSL3] | 0.636 | 0.769
5 | COc1ccc(C2(CNC(=O)c3ccc(NC(=O)c4ccco4)cc3)CCOCC2)cc1 + COC(=O)c1ccc([C@H]2c3[nH]c4ccccc4c3C[C@H](C(=O)OC)N2C(=O)CCl)cc1 [RSL3] | 0.441 | 0.49
6 | CN1CC(O)C2=C/C(=N/NC(N)=O)C(=O)C=C21 (stereo unspecified) [Carbazochrome] + COC(=O)c1ccc([C@H]2c3[nH]c4ccccc4c3C[C@H](C(=O)OC)N2C(=O)CCl)cc1 [RSL3] | 0.451 | 0.551
7 | CC(O)(CC(=O)O)CC(=O)O [Meglutol] + COC(=O)c1ccc([C@H]2c3[nH]c4ccccc4c3C[C@H](C(=O)OC)N2C(=O)CCl)cc1 [RSL3] | 0.443 | 0.613
8 | O=C(O)c1ccnc(N2CC(O)(c3ccc(OCc4c(-c5c(Cl)cccc5Cl)noc4C4CC4)cc3Cl)C2)c1 [Cilofexor] + COC(=O)c1ccc([C@H]2c3[nH]c4ccccc4c3C[C@H](C(=O)OC)N2C(=O)CCl)cc1 [RSL3] | 0.368 | 0.568
9 | NC(=O)c1cnccn1 [Pyrazinamide] + COC(=O)c1ccc([C@H]2c3[nH]c4ccccc4c3C[C@H](C(=O)OC)N2C(=O)CCl)cc1 [RSL3] | 0.607 | 0.558
10 | CCC1C(O)C2C3CCC(C(C)CCO)C3(C)CCC2C2(C)CCC(O)CC12 (stereo unspecified) + COC(=O)c1ccc([C@H]2c3[nH]c4ccccc4c3C[C@H](C(=O)OC)N2C(=O)CCl)cc1 [RSL3] | 0.399 | 0.364
11 | Nc1ncnc2c1ncn2[C@@H]1O[C@H](COP(=O)(O)O)[C@@H](O)[C@H]1O [Adenosine 5'-monophosphate] + COC(=O)c1ccc([C@H]2c3[nH]c4ccccc4c3C[C@H](C(=O)OC)N2C(=O)CCl)cc1 [RSL3] | 0.597 | 0.485
12 | NC(=O)c1cccc(-c2cccc(OC(=O)NC3CCCCC3)c2)c1 + COC(=O)c1ccc([C@H]2c3[nH]c4ccccc4c3C[C@H](C(=O)OC)N2C(=O)CCl)cc1 [RSL3] | 0.407 | 0.707
13 | Nc1ncnc2c1ncn2C1OC(COP(=O)(O)O)C(O)C1O (stereo unspecified) [Adenosine 5'-monophosphate monohydrate] + COC(=O)c1ccc([C@H]2c3[nH]c4ccccc4c3C[C@H](C(=O)OC)N2C(=O)CCl)cc1 [RSL3] | 0.932 | 0.622
14 | CC(C)(O)[C@@H]1Cc2cc3ccc(=O)oc3cc2O1 [marmesin] + COC(=O)c1ccc([C@H]2c3[nH]c4ccccc4c3C[C@H](C(=O)OC)N2C(=O)CCl)cc1 [RSL3] | 0.412 | 0.59
15 | CCCc1c(-c2ccccc2)[nH]n(-c2ccccn2)c1=O [APX-115 free base] + COC(=O)c1ccc([C@H]2c3[nH]c4ccccc4c3C[C@H](C(=O)OC)N2C(=O)CCl)cc1 [RSL3] | 0.412 | 0.415
16 | O=C(Nc1ccccc1)c1cc([N+](=O)[O-])ccc1Cl + COC(=O)c1ccc([C@H]2c3[nH]c4ccccc4c3C[C@H](C(=O)OC)N2C(=O)CCl)cc1 [RSL3] | 0.805 | 0.705
17 | CC(C)c1nc(N(C)S(C)(=O)=O)nc(-c2ccc(F)cc2)c1/C=C/[C@@H](O)C[C@@H](O)CC(=O)O [Rosuvastatin] + COC(=O)c1ccc([C@H]2c3[nH]c4ccccc4c3C[C@H](C(=O)OC)N2C(=O)CCl)cc1 [RSL3] | 0.54 | 0.527
18 | Cc1cc(=O)oc2c(O)c(O)ccc12 [7,8-Dihydroxy-4-methylcoumarin] + COC(=O)c1ccc([C@H]2c3[nH]c4ccccc4c3C[C@H](C(=O)OC)N2C(=O)CCl)cc1 [RSL3] | 0.539 | 0.7
